{"source": "PubChem BioAssay (NCATS)", "key": {"[1]": {"assay": "Drug repurposing screens with cells derived from glioblastoma tumor samples (AID 1345199); also: nearly all actives have a fitted effect of over 40% in size", "conditions": "GBM patient neurospheres viability, ATP luminescence, 48 h", "summary_of_the_method": "(§1)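 Four patient lines of CD133+ GBM neurospheres were screened at several concentrations; hits were retested in those lines plus three slower-growing GBM lines, using 48-hour treatment and ATP-based viability.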"}, "[2]": {"tested_on": "astro", "assay": "Drug repurposing screens with cells derived from glioblastoma tumor samples (AID 1345199)", "conditions": "viability, ATP luminescence, 48 h; series mostly up to 45.9 µM", "summary_of_the_method": "as §1"}, "[3]": {"conditions": "at 45.9 µM (top of the series), tumour line B"}, "[4]": {"conditions": "at 45.9 µM (top of the series), tumour line D"}, "[5]": {"conditions": "at 46 µM (top of the series), tumour line A"}, "[6]": {"conditions": "at 46.1 µM (top of the series), tumour line C"}, "[7]": {"conditions": "at 20 µM (top of the series), tumour line C"}}, "note": "Inconclusive results are not listed. Values without a mark were called inactive. Activity calls are given as the source filed them. Calls follow the shape of the dose curve; as a rule, active = well fitted inhibition curve with a large enough effect; inconclusive = small, poorly fitted or top-dose-only effect; inactive = flat fitted curve, though single readings scatter. % is scaled to controls: 0 for no effect and ±100 for the full control effect; potency is read from the fitted curve at half-maximal effect."}
{"compound": "C=CCSSSCC=C", "values": [{"measurement": "activity, negative = cell killing", "setting": "[1]; [3]", "value": -7.75, "unit": "%"}, {"measurement": "activity, negative = cell killing", "setting": "[1]; [4]", "value": -21.3, "unit": "%"}, {"measurement": "activity, negative = cell killing", "setting": "[1]; [5]", "value": -14.2, "unit": "%"}, {"measurement": "activity, negative = cell killing", "setting": "[1]; [6]", "value": -8.17, "unit": "%"}]}
{"compound": "CCCC(=O)Nc1ncnc2c1ncn2[C@@H]1O[C@@H]2COP(=O)(O)O[C@H]2[C@H]1OC(=O)CCC", "values": [{"measurement": "activity, negative = cell killing", "setting": "[1]; [3]", "value": -14.5, "unit": "%"}, {"measurement": "activity, negative = cell killing", "setting": "[1]; [4]", "value": -5, "unit": "%"}, {"measurement": "activity, negative = cell killing", "setting": "[1]; [5]", "value": -18.2, "unit": "%"}, {"measurement": "activity, negative = cell killing", "setting": "[1]; [6]", "value": -13.8, "unit": "%"}]}
{"compound": "CC1(C)O[C@@H]2C[C@H]3[C@@H]4CCC5=CC(=O)C=C[C@]5(C)[C@H]4[C@@H](O)C[C@]3(C)[C@]2(C(=O)CO)O1", "values": [{"measurement": "activity, negative = cell killing", "setting": "[1]; [3]", "value": -5.55, "unit": "%"}, {"measurement": "activity, negative = cell killing", "setting": "[1]; [5]", "value": -10.6, "unit": "%"}, {"measurement": "activity, negative = cell killing", "setting": "[1]; [6]", "value": -10.7, "unit": "%"}]}
{"compound": "C[C@]12C=CC(=O)N[C@@H]1CC[C@@H]1[C@@H]2CC[C@]2(C)[C@@H](C(=O)Nc3cc(C(F)(F)F)ccc3C(F)(F)F)CC[C@@H]12", "values": [{"measurement": "activity, negative = cell killing", "setting": "[1]; [6]", "value": -29.8, "unit": "%"}]}
{"compound": "Cc1cn([C@H]2C[C@H](O)[C@@H](CO)O2)c(=O)[nH]c1=O", "values": [{"measurement": "activity, negative = cell killing", "setting": "[1]; [3]", "value": -14.8, "unit": "%"}, {"measurement": "activity, negative = cell killing", "setting": "[1]; [4]", "value": 6.82, "unit": "%"}, {"measurement": "activity, negative = cell killing", "setting": "[1]; [5]", "value": -23.5, "unit": "%"}, {"measurement": "activity, negative = cell killing", "setting": "[1]; [6]", "value": -19.1, "unit": "%"}]}
{"compound": "CN1CCC(CN2c3ccccc3Sc3ccccc32)C1", "note": "(stereo not given)", "values": [{"measurement": "activity, negative = cell killing", "setting": "[1]; [6]", "value": 0.543, "unit": "%"}, {"measurement": "Potency", "setting": "[1]; tumour line A", "value": "7.08 µM (active)"}, {"measurement": "Potency", "setting": "[1]; tumour line B", "value": "35.5 µM (active)"}, {"measurement": "Potency", "setting": "[1]; tumour line D", "value": "17.8 µM (active)"}]}
{"compound": "CC(=O)OCC(=O)[C@@]12OC3(CCCC3)O[C@@H]1C[C@H]1[C@@H]3CCC4=CC(=O)C=C[C@]4(C)[C@@]3(F)[C@@H](O)C[C@@]12C", "values": [{"measurement": "activity, negative = cell killing", "setting": "[1]; [3]", "value": -7.71, "unit": "%"}, {"measurement": "activity, negative = cell killing", "setting": "[1]; [4]", "value": -10.7, "unit": "%"}, {"measurement": "activity, negative = cell killing", "setting": "[1]; [6]", "value": 3.06, "unit": "%"}]}
{"compound": "C=CC1=C(C)C2=CC3=NC(=C(CC(=O)[O-])C4=NC(=C(C)C4=C([O-])[O-])C=c4[n-]c(c(C)c4CC)=CC1=N2)C(CCC(=O)[O-])C3C.[Cu+2].[Na+].[Na+].[Na+]", "note": "(stereo not given)", "values": [{"measurement": "activity, negative = cell killing", "setting": "[1]; [5]", "value": -28, "unit": "%"}, {"measurement": "activity, negative = cell killing", "setting": "[1]; [6]", "value": 10.7, "unit": "%"}]}
{"compound": "COc1ccc(CCNC[C@H](O)c2ccc(O)cc2)cc1OC", "values": [{"measurement": "activity, negative = cell killing", "setting": "[1]; [3]", "value": -3.8, "unit": "%"}, {"measurement": "activity, negative = cell killing", "setting": "[1]; [4]", "value": -0.958, "unit": "%"}, {"measurement": "activity, negative = cell killing", "setting": "[1]; [6]", "value": -0.44, "unit": "%"}]}
{"compound": "N[C@H](C(=O)O)[C@@H]1CC(Cl)=NO1", "values": [{"measurement": "activity, negative = cell killing", "setting": "[1]; [4]", "value": -29.2, "unit": "%"}, {"measurement": "activity, negative = cell killing", "setting": "[1]; [5]", "value": -38.5, "unit": "%"}, {"measurement": "Potency", "setting": "[1]; tumour line C", "value": "6.51 µM (active)"}]}
{"compound": "CCOc1ccc2c(c1)C(C)=CC(C)(C)N2", "values": [{"measurement": "activity, negative = cell killing", "setting": "[1]; [6]", "value": -10, "unit": "%"}, {"measurement": "Potency", "setting": "[1]; tumour line A", "value": "39.8 µM (active)"}]}
{"compound": "COC(=O)CCC(=O)CN", "values": [{"measurement": "activity, negative = cell killing", "setting": "[1]; [3]", "value": -21.7, "unit": "%"}, {"measurement": "activity, negative = cell killing", "setting": "[1]; [4]", "value": -18.7, "unit": "%"}, {"measurement": "activity, negative = cell killing", "setting": "[1]; [5]", "value": -28.4, "unit": "%"}, {"measurement": "activity, negative = cell killing", "setting": "[1]; [6]", "value": -13.1, "unit": "%"}]}
{"compound": "CC(=O)N[C@@H](CC(=O)N[C@@H](CCC(=O)O)C(=O)O)C(=O)O", "values": [{"measurement": "activity, negative = cell killing", "setting": "[1]; [3]", "value": -3.93, "unit": "%"}, {"measurement": "activity, negative = cell killing", "setting": "[1]; [4]", "value": 0.816, "unit": "%"}, {"measurement": "activity, negative = cell killing", "setting": "[1]; [6]", "value": 6.84, "unit": "%"}, {"measurement": "Potency", "setting": "[1]; tumour line A", "value": "22.4 µM (active)"}]}
{"compound": "CCc1ccc2c(c1)N(CC(C)CN(C)C)c1ccccc1S2", "note": "(stereo not given)", "values": [{"measurement": "activity, negative = cell killing", "setting": "[1]; [6]", "value": 11.1, "unit": "%"}, {"measurement": "Potency", "setting": "[1]; tumour line A", "value": "4.47 µM (active)"}, {"measurement": "Potency", "setting": "[1]; tumour line B", "value": "25.1 µM (active)"}]}
{"compound": "CN(C)CC/C=C1/c2ccccc2CSc2ccccc21", "values": [{"measurement": "activity, negative = cell killing", "setting": "[1]; [7]", "value": -1.3, "unit": "%"}, {"measurement": "activity, negative = cell killing", "setting": "[1]; at 21.2 µM (top of the series), tumour line B", "value": -26.2, "unit": "%"}, {"measurement": "Potency", "setting": "[1]; tumour line A", "value": "12.6 µM (active)"}, {"measurement": "Potency", "setting": "[1]; tumour line D", "value": "12.6 µM (active)"}, {"measurement": "Potency", "setting": "[2]", "value": "inactive"}]}
{"compound": "CC1=C(/C=C/C(C)=C/C=C/C(C)=C/CO)C(C)(C)CCC1", "values": [{"measurement": "activity, negative = cell killing", "setting": "[1]; [3]", "value": -16.9, "unit": "%"}, {"measurement": "activity, negative = cell killing", "setting": "[1]; [4]", "value": -16.1, "unit": "%"}, {"measurement": "Potency", "setting": "[1]; tumour line A", "value": "31.6 µM (active)"}]}
{"compound": "CC(C)N=c1cc2n(-c3ccc(Cl)cc3)c3ccccc3nc-2cc1Nc1ccc(Cl)cc1", "values": [{"measurement": "activity, negative = cell killing", "setting": "[1]; [7]", "value": -8.51, "unit": "%"}, {"measurement": "Potency", "setting": "[1]; tumour line A", "value": "5.01 µM (active)"}]}
{"compound": "CC(=O)Oc1c(C)cc(OCC(O)CNC(C)C)c(C)c1C", "note": "(stereo not given)", "values": [{"measurement": "activity, negative = cell killing", "setting": "[1]; [3]", "value": -11.9, "unit": "%"}, {"measurement": "activity, negative = cell killing", "setting": "[1]; [4]", "value": 5.15, "unit": "%"}, {"measurement": "activity, negative = cell killing", "setting": "[1]; [6]", "value": 13.3, "unit": "%"}]}
{"compound": "C#CCOc1ccc2c(C)cc(=O)oc2c1", "values": [{"measurement": "activity, negative = cell killing", "setting": "[1]; [3]", "value": -16.6, "unit": "%"}, {"measurement": "activity, negative = cell killing", "setting": "[1]; [4]", "value": -17.5, "unit": "%"}, {"measurement": "activity, negative = cell killing", "setting": "[1]; [6]", "value": -16.5, "unit": "%"}]}
